Measurements published in PubChem BioAssay AID1159580 (chemical genetic matrix, 2015).
Values joined by “and” are separate entries in the source; they are usually repeats but may differ in a detail not shown here. Equal entries are not always repeated. Out of some 5,500 compounds screened, about 2,000 (36%) were called active. Not shown: some 18% with an inconclusive outcome. Cut-off read from the data, not from the text of the source: active = normalized growth mostly below about 0.91 (no sharp cut-off); inconclusive = no clear call, values can overlap the other calls; inactive = mostly above about 0.92. Some of the results follow.

Experiment: chemical genetic growth profiling, strain panel (AID 1159580);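 note: tested at 20 µM; growth read once vehicle control cultures reached saturation at 30 °C; 1 = growth at the plate median or of vehicle wells; lower values mean less growth of the strain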
Details: growth OD
[1] = S. cerevisiae deletion strains, locus YAL013W, strain DEP1, active compounds read low
[2] = S. cerevisiae deletion strains, locus YAL040C, strain CLN3, active compounds read low
[3] = S. cerevisiae deletion strains, locus YDR150W, strain NUM1, active compounds read low
[4] = S. cerevisiae deletion strains, locus YDR363W, strain ESC2, active compounds read low
[5] = S. cerevisiae deletion strains, locus YER002W, strain NOP16, active compounds read low
[6] = S. cerevisiae deletion strains, locus YGR078C, strain PAC10, active compounds read low
[7] = S. cerevisiae deletion strains, locus YGR229C, strain SMI1, active compounds read low
[8] = S. cerevisiae deletion strains, locus YJR075W, strain HOC1, active compounds read low
[9] = S. cerevisiae deletion strains, locus YMR263W, strain SAP30, active compounds read low
[10] = S. cerevisiae deletion strains, locus YMR307W, strain GAS1, active compounds read low
[11] = S. cerevisiae deletion strains, locus YNL128W, strain TEP1, active compounds read low
[12] = S. cerevisiae deletion strains, locus YNL153C, strain GIM3, active compounds read low
[13] = S. cerevisiae deletion strains, locus YNL175C, strain NOP13, active compounds read low
[14] = S. cerevisiae deletion strains, locus YNL197C, strain WHI3, active compounds read low
[15] = S. cerevisiae deletion strains, locus YNL224C, strain SQS1, active compounds read low
[16] = S. cerevisiae deletion strains, locus YNL322C, strain KRE1, active compounds read low
[17] = S. cerevisiae deletion strains, locus YOR083W, strain WHI5 (second series), active compounds read low
[18] = S. cerevisiae deletion strains, locus YPL055C, strain LGE1, active compounds read low

Measured: normalized growth

CN(C)c1nc(N)c(C(=O)N=C(N)N)nc1Cl
inactive: [1] 1.01 | [2] 1 | S. cerevisiae deletion strains, locus YBR021W, strain FUR4, active compounds read low 1.01 | S. cerevisiae deletion strains, locus YBR229C, strain ROT2, active compounds read low 1.01 | S. cerevisiae deletion strains, locus YCL029C, strain bik1, active compounds read low 1.01 | S. cerevisiae deletion strains, locus YDL035C, strain GPR1, active compounds read low 1.03 | S. cerevisiae deletion strains, locus YDL074C, strain BRE1, active compounds read low 0.983 | S. cerevisiae deletion strains, locus YDL101C, strain DUN1, active compounds read low 1.01 | S. cerevisiae deletion strains, locus YDL134C, strain PPH21, active compounds read low 0.999 | S. cerevisiae deletion strains, locus YDL185W, strain tfp1, active compounds read low 1.01 | S. cerevisiae deletion strains, locus YDL192W, strain arf1, active compounds read low 1.01 | S. cerevisiae deletion strains, locus YDR101C, strain arx1, active compounds read low 1 | [3] 0.982 and 0.999 | S. cerevisiae deletion strains, locus YDR162C, strain NBP2, active compounds read low 0.985 | S. cerevisiae deletion strains, locus YDR318W, strain mcm21, active compounds read low 1.02 | [4] 1 | S. cerevisiae deletion strains, locus YDR388W, active compounds read low 1 | S. cerevisiae deletion strains, locus YDR502C, strain sam2, active compounds read low 0.983 | S. cerevisiae deletion strains, locus YEL061C, strain CIN8, active compounds read low 1.01 | [5] 1.01 | S. cerevisiae deletion strains, locus YER110C, active compounds read low 1.02 | S. cerevisiae deletion strains, locus YER155C, strain BEM2, active compounds read low 1.01 | S. cerevisiae deletion strains, locus YER167W, strain BCK2, active compounds read low 1.02 | S. cerevisiae deletion strains, locus YGL078C, strain dbp3, active compounds read low 0.989 | S. cerevisiae deletion strains, locus YGL086W, strain mad1, active compounds read low 1.02 | S. cerevisiae deletion strains, locus YGL248W, strain PDE1, active compounds read low 1 | [6] 0.99 | S. cerevisiae deletion strains, locus YGR135W, strain pre9, active compounds read low 0.967 | [7] 1 | S. cerevisiae deletion strains, locus YGR252W, strain gcn5, active compounds read low 1.02 | S. cerevisiae deletion strains, locus YHR030C, strain SLT2, active compounds read low 1.01 | S. cerevisiae deletion strains, locus YHR079C, strain IRE1 (second series), active compounds read low 1.01 | S. cerevisiae deletion strains, locus YHR094C, strain hxt1, active compounds read low 0.998 | S. cerevisiae deletion strains, locus YHR129C, strain ARP1, active compounds read low 1.01 | S. cerevisiae deletion strains, locus YHR200W, strain rpn10, active compounds read low 1 | S. cerevisiae deletion strains, locus YIL066C, strain RNR3, active compounds read low 1.02 | S. cerevisiae deletion strains, locus YIL073C, strain SPO22, active compounds read low 1.07 | S. cerevisiae deletion strains, locus YIL125W, strain kgd1, active compounds read low 1 | S. cerevisiae deletion strains, locus YIR030C, strain dcg1, active compounds read low 0.998 | S. cerevisiae deletion strains, locus YJL095W, strain BCK1, active compounds read low 0.997 | S. cerevisiae deletion strains, locus YJL134W, strain LCB3, active compounds read low 1 | S. cerevisiae deletion strains, locus YJL168C, strain set2, active compounds read low 1 | S. cerevisiae deletion strains, locus YJL187C, strain SWE1 (second series), active compounds read low 0.988 | S. cerevisiae deletion strains, locus YJR043C, strain POL32, active compounds read low 1.03 | [8] 1.01 | S. cerevisiae deletion strains, locus YKL009W, strain mrt4, active compounds read low 1.06 | S. cerevisiae deletion strains, locus YKL068W, active compounds read low 0.997 | S. cerevisiae deletion strains, locus YKL085W, strain MDH1 (second series), active compounds read low 1.01 | S. cerevisiae deletion strains, locus YKL085W, strain MDH1, active compounds read low 1.01 | S. cerevisiae deletion strains, locus YKL190W, strain CNB1, active compounds read low 1.01 | S. cerevisiae deletion strains, locus YKR001C, strain vps1, active compounds read low 1.02 | S. cerevisiae deletion strains, locus YLR039C, strain RIC1, active compounds read low 1.06 | S. cerevisiae deletion strains, locus YLR058C, strain SHM2, active compounds read low 1.01 | S. cerevisiae deletion strains, locus YLR102C, strain apc9, active compounds read low 1 | S. cerevisiae deletion strains, locus YLR262C, strain YPT6, active compounds read low 1.04 | S. cerevisiae deletion strains, locus YLR268W, strain sec22, active compounds read low 0.988 | S. cerevisiae deletion strains, locus YLR330W, strain CHS5, active compounds read low 1.01 | S. cerevisiae deletion strains, locus YLR342W, strain FKS1 (second series), active compounds read low 1.07 | S. cerevisiae deletion strains, locus YLR371W, strain rom2, active compounds read low 1.01 | S. cerevisiae deletion strains, locus YLR418C, strain cdc73, active compounds read low 0.925 | S. cerevisiae deletion strains, locus YML016C, strain PPZ1, active compounds read low 1 | S. cerevisiae deletion strains, locus YML032C, strain rad52, active compounds read low 1.03 | S. cerevisiae deletion strains, locus YML124C, strain tub3, active compounds read low 0.999 | S. cerevisiae deletion strains, locus YMR078C, strain ctf18, active compounds read low 1.01 | S. cerevisiae deletion strains, locus YMR223W, strain ubp8, active compounds read low 1.02 | [9] 0.988 | [10] 1.06 | S. cerevisiae deletion strains, locus YNL067W, strain RPL9B, active compounds read low 0.986 | [11] 1.01 | [12] 0.999 and 0.967 | [13] 1.01 | [14] 1 | [15] 1.01 | S. cerevisiae deletion strains, locus YNL233W, strain BNI4, active compounds read low 0.989 | S. cerevisiae deletion strains, locus YNL250W, strain rad50, active compounds read low 1.01 | S. cerevisiae deletion strains, locus YNL271C, strain bni1, active compounds read low 1.01 | S. cerevisiae deletion strains, locus YNL298W, strain CLA4, active compounds read low 1.01 | S. cerevisiae deletion strains, locus YNL307C, strain MCK1, active compounds read low 1.02 | [16] 1.01 | S. cerevisiae deletion strains, locus YNR052C, strain pop2, active compounds read low 1.02 | S. cerevisiae deletion strains, locus YOL006C, strain TOP1, active compounds read low 0.981 | S. cerevisiae deletion strains, locus YOL012C, strain htz1 1.37 | S. cerevisiae deletion strains, locus YOL147C, strain pex11, active compounds read low 1.01 | S. cerevisiae deletion strains, locus YOR061W, strain CKA2, active compounds read low 1.01 | S. cerevisiae deletion strains, locus YOR069W, strain VPS5, active compounds read low 1.01 | [17] 1.01 | S. cerevisiae deletion strains, locus YOR136W, strain idh2, active compounds read low 1 | S. cerevisiae deletion strains, locus YOR144C, strain elg1, active compounds read low 1 | S. cerevisiae deletion strains, locus YOR184W, strain ser1, active compounds read low 1.05 | S. cerevisiae deletion strains, locus YOR316C, strain cot1, active compounds read low 1 | [18] 0.956 | S. cerevisiae deletion strains, locus YPL241C, strain CIN2, active compounds read low 0.999 | S. cerevisiae deletion strains, locus YPR119W, strain clb2, active compounds read low 0.988 | S. cerevisiae deletion strains, locus YPR141C, strain kar3, active compounds read low 0.999 | S. cerevisiae deletion strains, locus YPR163C, strain tif3, active compounds read low 0.999 | S. cerevisiae deletion strains, locus YPR167C, strain met16, active compounds read low 1 | S. cerevisiae deletion strains, strain wtn01, active compounds read low 0.997 | S. cerevisiae strains, strain wild type, active compounds read low 1.01

CCN(c1nc(N)c(C(=O)N=C(N)N)nc1Cl)C(C)C
inactive: [1] 1 | [2] 1 | [4] 0.989 | [5] 1.04 | [9] 1 | [13] 1.04 | [14] 1.02 | [15] 1.06 | [17] 1.02

CC(C)CN(C)c1nc(N)c(C(=O)N=C(N)N)nc1Cl
inactive: [2] 0.968 | S. cerevisiae deletion strains, locus YCL061C, strain MRC1 (second series), active compounds read low 0.963 | [5] 1.04 | [6] 0.99 | [8] 0.957 | [9] 0.986 | [10] 0.971 | [11] 0.986 | [12] 0.855 | [13] 1.01 | [14] 1 | [15] 1.03
active: [17] 0.866

NC(=NCc1ccccc1)NC(=O)c1nc(Cl)c(N)nc1N
inactive: [2] 1 | [3] 1.02 | [4] 0.994 | [5] 1.01 | [7] 0.999 | [12] 0.993 | [13] 1.01 | [14] 0.996 | [15] 1.02 | [16] 1.01 | [17] 0.965 | [18] 1.01
